# From ChEMBL document CHEMBL2218924, “A broad activity screen in support of a chemogenomic map for kinase signalling research and drug discovery” (Biochem J, 2013)
# Columns and labels:
# [1] = target: Calcium/calmodulin-dependent protein kinase type 1 (Homo sapiens) (UniProt Q14012); details: at 10 µM
# [2] = target: Calcium/calmodulin-dependent protein kinase type II subunit beta (Homo sapiens) (UniProt Q13554); details: at 10 µM
# [3] = target: T1, Calcium/calmodulin-dependent protein kinase type IV (Homo sapiens) (UniProt Q16566); details: at 1 µM
# T1 sequence (whole entry): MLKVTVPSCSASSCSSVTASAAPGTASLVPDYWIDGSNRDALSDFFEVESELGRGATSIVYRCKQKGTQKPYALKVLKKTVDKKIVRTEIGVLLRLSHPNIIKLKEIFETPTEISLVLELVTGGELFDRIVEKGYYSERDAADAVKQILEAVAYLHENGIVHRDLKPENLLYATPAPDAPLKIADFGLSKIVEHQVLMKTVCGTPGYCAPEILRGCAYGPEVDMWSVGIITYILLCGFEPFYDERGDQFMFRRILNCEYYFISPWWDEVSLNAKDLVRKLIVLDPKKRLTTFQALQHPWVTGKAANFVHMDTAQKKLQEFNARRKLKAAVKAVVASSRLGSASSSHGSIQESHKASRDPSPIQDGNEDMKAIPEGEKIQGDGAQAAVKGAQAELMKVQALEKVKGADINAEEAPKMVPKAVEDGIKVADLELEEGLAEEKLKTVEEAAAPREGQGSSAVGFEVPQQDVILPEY
# [4] = target: T1, Calcium/calmodulin-dependent protein kinase type IV (Homo sapiens); details: at 10 µM
# [5] = target: T2, Serine/threonine-protein kinase DCLK2 (Homo sapiens) (UniProt Q8N568); details: at 1 µM
# T2 sequence (whole entry): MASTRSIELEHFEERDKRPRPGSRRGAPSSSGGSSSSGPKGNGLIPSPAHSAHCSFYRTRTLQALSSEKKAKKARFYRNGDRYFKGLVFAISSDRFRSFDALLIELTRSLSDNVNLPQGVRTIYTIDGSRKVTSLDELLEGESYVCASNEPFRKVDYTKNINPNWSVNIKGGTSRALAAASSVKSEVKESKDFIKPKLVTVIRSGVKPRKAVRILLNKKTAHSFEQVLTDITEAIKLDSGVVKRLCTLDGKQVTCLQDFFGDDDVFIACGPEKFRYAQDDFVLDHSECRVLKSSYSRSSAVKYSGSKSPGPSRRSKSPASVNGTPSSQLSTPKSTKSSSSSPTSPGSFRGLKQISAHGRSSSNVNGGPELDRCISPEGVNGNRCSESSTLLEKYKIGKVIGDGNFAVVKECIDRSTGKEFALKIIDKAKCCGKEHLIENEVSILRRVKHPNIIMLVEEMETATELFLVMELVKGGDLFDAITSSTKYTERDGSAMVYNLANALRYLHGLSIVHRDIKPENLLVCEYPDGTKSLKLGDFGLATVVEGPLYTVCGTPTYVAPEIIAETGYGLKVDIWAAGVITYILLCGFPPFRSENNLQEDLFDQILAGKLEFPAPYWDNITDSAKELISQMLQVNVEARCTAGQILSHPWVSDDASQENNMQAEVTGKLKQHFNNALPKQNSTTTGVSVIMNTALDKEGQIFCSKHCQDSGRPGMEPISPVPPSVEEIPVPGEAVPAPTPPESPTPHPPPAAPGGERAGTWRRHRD
# [6] = target: T2, Serine/threonine-protein kinase DCLK2 (Homo sapiens); details: at 10 µM
# [7] = target: T3, Discoidin domain-containing receptor 2 (Homo sapiens) (UniProt Q16832); details: at 1 µM
# T3 sequence (whole entry): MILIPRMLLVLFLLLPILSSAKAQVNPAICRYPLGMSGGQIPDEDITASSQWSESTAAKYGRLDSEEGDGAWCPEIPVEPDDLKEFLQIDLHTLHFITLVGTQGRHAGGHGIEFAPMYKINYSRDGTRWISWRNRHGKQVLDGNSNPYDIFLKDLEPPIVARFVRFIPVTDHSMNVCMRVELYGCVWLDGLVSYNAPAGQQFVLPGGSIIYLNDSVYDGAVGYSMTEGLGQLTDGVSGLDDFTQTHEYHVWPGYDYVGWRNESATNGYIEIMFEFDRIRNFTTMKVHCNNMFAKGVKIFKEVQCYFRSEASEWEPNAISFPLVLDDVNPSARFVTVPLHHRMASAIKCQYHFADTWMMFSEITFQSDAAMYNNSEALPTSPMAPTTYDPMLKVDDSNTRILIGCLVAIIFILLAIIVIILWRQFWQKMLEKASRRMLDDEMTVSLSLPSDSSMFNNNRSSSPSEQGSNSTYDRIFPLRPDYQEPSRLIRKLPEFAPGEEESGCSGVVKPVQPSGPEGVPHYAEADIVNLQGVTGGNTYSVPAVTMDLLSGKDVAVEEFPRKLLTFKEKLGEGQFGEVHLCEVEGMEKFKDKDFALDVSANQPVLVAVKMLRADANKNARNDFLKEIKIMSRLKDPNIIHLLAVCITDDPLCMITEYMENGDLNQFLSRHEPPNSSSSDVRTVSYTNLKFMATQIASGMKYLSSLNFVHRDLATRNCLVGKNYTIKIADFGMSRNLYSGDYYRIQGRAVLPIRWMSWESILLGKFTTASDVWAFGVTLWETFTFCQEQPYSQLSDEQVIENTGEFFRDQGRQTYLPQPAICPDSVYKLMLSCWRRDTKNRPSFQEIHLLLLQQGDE
# [8] = target: Calcium/calmodulin-dependent protein kinase type II subunit beta (Homo sapiens) (UniProt Q13554); details: at 1 µM
# [9] = target: Death-associated protein kinase 1 (Homo sapiens) (UniProt P53355); details: at 10 µM
# [10] = target: T3, Discoidin domain-containing receptor 2 (Homo sapiens); details: at 10 µM
# [11] = target: T4, Myotonin-protein kinase (Homo sapiens) (UniProt Q09013); details: at 1 µM
# T4 sequence (whole entry): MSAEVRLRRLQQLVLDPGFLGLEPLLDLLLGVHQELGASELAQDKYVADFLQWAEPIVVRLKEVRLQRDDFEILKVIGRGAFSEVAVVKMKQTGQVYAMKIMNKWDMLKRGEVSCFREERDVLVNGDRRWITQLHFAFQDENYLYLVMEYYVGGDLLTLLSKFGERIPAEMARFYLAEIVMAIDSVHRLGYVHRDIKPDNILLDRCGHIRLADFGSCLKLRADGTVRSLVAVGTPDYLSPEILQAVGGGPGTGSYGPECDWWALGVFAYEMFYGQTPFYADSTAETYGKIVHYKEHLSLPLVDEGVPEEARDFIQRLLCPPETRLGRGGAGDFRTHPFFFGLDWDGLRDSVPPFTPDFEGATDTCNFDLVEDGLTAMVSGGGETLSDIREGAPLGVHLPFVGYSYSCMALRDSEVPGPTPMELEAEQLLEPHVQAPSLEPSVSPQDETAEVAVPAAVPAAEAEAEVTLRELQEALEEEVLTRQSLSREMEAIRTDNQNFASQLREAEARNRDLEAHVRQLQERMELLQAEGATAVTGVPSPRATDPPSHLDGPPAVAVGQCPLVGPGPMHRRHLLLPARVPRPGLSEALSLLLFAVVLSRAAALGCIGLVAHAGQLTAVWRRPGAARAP
# [12] = target: T5, Serine/threonine-protein kinase 17A (Homo sapiens) (UniProt Q9UEE5); details: at 1 µM
# T5 sequence (whole entry): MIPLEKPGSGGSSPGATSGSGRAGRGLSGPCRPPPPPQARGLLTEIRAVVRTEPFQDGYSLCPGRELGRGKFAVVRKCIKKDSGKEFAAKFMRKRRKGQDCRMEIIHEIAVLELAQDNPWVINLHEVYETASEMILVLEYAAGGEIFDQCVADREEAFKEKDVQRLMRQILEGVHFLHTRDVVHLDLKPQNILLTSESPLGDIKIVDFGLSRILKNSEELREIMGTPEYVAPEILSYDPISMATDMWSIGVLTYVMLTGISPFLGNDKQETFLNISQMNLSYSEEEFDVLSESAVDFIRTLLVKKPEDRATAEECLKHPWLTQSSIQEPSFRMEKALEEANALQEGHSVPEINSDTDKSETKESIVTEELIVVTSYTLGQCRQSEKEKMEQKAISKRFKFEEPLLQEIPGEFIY
# [13] = target: Calcium/calmodulin-dependent protein kinase type II subunit gamma (Homo sapiens) (UniProt Q13555); details: at 1 µM
# [14] = target: Calcium/calmodulin-dependent protein kinase type II subunit gamma (Homo sapiens) (UniProt Q13555); details: at 10 µM
# [15] = target: Calcium/calmodulin-dependent protein kinase type II subunit delta (Homo sapiens) (UniProt Q13557); details: at 1 µM
# [16] = target: Calcium/calmodulin-dependent protein kinase type II subunit delta (Homo sapiens) (UniProt Q13557); details: at 10 µM
# [17] = target: T4, Myotonin-protein kinase (Homo sapiens); details: at 10 µM
# [18] = target: Death-associated protein kinase 2 (Homo sapiens) (UniProt Q9UIK4); details: at 10 µM
# [19] = target: Death-associated protein kinase 2 (Homo sapiens) (UniProt Q9UIK4); details: at 1 µM
# Chain of Death-associated protein kinase 2 (Homo sapiens) (Q9UIK4 whole entry, looked up): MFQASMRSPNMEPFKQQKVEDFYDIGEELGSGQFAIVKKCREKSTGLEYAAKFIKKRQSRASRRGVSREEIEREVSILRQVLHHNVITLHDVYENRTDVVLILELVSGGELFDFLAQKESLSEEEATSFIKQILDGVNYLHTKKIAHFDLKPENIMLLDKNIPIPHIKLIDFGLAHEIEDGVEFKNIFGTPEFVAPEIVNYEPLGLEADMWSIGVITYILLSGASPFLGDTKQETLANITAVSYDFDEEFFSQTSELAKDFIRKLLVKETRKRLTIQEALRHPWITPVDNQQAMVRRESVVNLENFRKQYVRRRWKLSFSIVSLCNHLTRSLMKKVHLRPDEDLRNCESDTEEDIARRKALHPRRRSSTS
# Chain of Death-associated protein kinase 1 (Homo sapiens) (P53355 whole entry, looked up, the tested form may be a part): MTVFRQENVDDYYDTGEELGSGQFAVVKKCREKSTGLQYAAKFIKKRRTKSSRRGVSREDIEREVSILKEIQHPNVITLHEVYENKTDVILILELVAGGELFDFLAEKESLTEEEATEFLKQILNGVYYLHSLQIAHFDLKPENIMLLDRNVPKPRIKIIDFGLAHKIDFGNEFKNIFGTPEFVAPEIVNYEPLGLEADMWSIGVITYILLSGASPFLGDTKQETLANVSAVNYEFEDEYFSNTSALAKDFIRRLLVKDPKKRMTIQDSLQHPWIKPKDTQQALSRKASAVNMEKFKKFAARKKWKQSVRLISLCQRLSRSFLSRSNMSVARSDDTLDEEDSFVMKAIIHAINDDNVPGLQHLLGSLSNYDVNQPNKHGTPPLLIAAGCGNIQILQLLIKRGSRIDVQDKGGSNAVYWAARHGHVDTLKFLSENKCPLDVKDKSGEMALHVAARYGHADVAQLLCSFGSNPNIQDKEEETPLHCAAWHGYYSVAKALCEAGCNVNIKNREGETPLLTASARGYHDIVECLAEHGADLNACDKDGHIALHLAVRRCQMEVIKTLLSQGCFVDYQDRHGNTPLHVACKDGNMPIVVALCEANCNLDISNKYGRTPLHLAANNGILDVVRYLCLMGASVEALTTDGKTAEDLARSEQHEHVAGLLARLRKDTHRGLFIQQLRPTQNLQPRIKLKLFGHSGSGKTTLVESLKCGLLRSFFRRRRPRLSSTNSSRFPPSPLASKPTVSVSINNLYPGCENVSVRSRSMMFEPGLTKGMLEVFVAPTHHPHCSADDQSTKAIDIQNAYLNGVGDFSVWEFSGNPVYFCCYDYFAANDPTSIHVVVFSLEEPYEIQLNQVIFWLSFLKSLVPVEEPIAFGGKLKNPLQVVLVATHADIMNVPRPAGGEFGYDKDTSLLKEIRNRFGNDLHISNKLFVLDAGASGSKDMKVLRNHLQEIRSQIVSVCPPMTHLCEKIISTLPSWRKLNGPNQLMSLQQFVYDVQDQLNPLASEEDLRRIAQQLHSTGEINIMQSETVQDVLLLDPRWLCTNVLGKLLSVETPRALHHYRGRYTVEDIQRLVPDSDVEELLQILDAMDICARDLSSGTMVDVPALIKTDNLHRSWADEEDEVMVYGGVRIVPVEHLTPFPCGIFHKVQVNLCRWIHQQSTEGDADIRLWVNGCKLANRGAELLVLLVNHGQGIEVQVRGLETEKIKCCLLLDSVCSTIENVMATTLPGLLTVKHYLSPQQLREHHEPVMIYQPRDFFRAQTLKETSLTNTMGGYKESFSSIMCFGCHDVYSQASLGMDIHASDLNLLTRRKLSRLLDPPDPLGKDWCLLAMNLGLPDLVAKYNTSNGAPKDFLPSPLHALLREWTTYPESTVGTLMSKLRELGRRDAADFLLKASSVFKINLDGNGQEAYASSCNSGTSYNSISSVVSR
# Chain of Calcium/calmodulin-dependent protein kinase type II subunit gamma (Homo sapiens) (Q13555 whole entry): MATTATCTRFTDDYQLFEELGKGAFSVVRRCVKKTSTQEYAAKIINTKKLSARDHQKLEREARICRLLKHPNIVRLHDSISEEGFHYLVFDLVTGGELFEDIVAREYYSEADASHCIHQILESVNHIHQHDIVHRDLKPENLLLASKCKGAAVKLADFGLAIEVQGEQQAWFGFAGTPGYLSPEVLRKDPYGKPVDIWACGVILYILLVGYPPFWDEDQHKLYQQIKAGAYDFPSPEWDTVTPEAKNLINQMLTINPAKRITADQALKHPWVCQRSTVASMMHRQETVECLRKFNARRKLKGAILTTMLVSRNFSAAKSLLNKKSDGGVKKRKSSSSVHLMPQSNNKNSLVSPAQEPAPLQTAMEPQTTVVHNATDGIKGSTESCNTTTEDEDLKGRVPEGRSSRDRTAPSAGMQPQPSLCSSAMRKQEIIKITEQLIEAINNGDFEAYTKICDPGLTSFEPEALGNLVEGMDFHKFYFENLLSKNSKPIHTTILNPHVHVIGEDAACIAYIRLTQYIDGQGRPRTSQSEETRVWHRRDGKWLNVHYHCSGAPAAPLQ
# Chain of Calcium/calmodulin-dependent protein kinase type 1 (Homo sapiens) (Q14012 whole entry, looked up): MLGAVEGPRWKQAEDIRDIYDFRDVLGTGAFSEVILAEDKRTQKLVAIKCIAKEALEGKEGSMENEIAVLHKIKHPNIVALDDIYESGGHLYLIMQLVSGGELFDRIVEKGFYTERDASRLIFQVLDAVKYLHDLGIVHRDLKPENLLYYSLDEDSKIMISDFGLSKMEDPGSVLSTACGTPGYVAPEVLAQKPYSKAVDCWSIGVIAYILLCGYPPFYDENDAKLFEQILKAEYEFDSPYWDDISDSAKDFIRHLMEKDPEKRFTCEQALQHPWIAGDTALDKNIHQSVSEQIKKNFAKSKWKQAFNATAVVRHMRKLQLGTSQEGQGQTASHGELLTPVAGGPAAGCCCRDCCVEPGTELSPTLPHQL
# Chain of Calcium/calmodulin-dependent protein kinase type II subunit beta (Homo sapiens) (Q13554 whole entry): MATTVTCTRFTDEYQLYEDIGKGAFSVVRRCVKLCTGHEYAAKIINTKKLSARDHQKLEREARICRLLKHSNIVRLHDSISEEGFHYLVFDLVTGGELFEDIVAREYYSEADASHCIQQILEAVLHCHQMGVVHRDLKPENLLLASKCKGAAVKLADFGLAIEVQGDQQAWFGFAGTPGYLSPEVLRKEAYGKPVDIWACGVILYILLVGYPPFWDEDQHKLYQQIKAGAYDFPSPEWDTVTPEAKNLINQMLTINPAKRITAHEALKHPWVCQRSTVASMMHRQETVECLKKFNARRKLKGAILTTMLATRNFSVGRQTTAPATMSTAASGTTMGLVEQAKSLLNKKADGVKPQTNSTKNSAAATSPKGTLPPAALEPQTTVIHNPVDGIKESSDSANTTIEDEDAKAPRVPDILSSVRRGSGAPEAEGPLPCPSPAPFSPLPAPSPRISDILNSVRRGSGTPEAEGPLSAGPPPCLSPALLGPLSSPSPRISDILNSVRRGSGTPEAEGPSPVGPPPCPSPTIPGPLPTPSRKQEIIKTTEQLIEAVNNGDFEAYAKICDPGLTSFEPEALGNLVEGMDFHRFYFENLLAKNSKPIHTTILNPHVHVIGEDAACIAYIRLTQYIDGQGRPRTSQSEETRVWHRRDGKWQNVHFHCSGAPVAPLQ
# Chain of Calcium/calmodulin-dependent protein kinase type II subunit delta (Homo sapiens) (Q13557 whole entry): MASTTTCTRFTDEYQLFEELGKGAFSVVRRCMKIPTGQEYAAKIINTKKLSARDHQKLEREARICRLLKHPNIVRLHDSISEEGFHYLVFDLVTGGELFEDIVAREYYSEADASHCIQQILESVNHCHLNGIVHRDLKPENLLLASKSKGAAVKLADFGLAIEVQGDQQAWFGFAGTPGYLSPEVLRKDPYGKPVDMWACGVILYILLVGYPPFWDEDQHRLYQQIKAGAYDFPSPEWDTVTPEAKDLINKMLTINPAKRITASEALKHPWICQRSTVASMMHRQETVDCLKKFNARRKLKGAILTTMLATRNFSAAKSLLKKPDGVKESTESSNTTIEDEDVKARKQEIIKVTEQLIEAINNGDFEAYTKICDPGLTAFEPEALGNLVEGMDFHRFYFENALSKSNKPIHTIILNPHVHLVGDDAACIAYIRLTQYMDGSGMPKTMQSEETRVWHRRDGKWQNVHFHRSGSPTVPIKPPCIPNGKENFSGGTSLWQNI
compound,measurement,setting,value
N#C/C(=C\c1ccc(O)c(O)c1)C(=O)NCc1ccccc1,residual activity,[1],87%
same,residual activity,[2],89%
same,residual activity,[3],121%
same,residual activity,[4],84%
same,residual activity,[5],69%
same,residual activity,[6],88%
same,residual activity,[7],119%
COc1ccc(Cl)cc1NC(=O)Nc1cc(C)nc2ccccc12,residual activity,[8],88%
same,residual activity,[2],72%
same,residual activity,[9],66%
same,residual activity,[7],83%
same,residual activity,[10],39%
same,residual activity,[11],94%
same,residual activity,[12],97%
N#C/C(=C1/Nc2ccccc2S1)c1ccnc(NCCc2cccnc2)n1,residual activity,[2],25%
same,residual activity,[13],80%
same,residual activity,[14],21%
same,residual activity,[15],83%
same,residual activity,[16],24%
same,residual activity,[3],88%
same,residual activity,[4],34%
same,residual activity,[17],78%
same,residual activity,[12],60%
CCN1/C(=C/C(C)=O)Sc2ccc(OC)cc21,residual activity,[2],70%
same,residual activity,[9],79%
same,residual activity,[17],70%
O=C(Nc1ccc(Cl)cc1)c1ccccc1NCc1ccncc1,residual activity,[18],119%
same,residual activity,[5],74%
same,residual activity,[10],36%
same,residual activity,[12],99%
Oc1cccc(-c2nc(N3CCOCC3)c3oc4ncccc4c3n2)c1,residual activity,[2],90%
same,residual activity,[13],98%
same,residual activity,[14],66%
same,residual activity,[4],75%
same,residual activity,[9],76%
same,residual activity,[19],93%
same,residual activity,[5],94%
same,residual activity,[6],65%
same,residual activity,[12],116%
Nc1nccc(-c2c(-c3ccc(F)cc3)ncn2C2CCNCC2)n1,residual activity,[2],55%
same,residual activity,[14],62%
same,residual activity,[15],100%
same,residual activity,[16],56%
same,residual activity,[11],129%
same,residual activity,[17],83%
O=C1C(Cl)=C(N2C(=O)CCC2=O)C(=O)c2ccccc21,residual activity,[1],78%
same,residual activity,[8],90%
same,residual activity,[2],86%
same,residual activity,[15],97%
same,residual activity,[16],99%
same,residual activity,[4],10%
same,residual activity,[9],90%
same,residual activity,[7],89%
same,residual activity,[17],85%
COc1ccc(COc2ccc(Cc3cnc(N)nc3N)cc2OC)cc1,residual activity,[1],76%
same,residual activity,[3],130%
same,residual activity,[9],82%
same,residual activity,[7],112%
same,residual activity,[11],115%
same,residual activity,[17],139%
same,residual activity,[12],112%
O=S(=O)(NCCNC/C=C/c1ccc(Br)cc1)c1cccc2cnccc12,residual activity,[8],76%
same,residual activity,[2],29%
same,residual activity,[13],100%
same,residual activity,[14],41%
same,residual activity,[16],35%
same,residual activity,[6],100%
O=c1cc(N2CCOCC2)oc2c(-c3ccccc3)cccc12,residual activity,[1],55%
same,residual activity,[2],79%
same,residual activity,[6],76%
same,residual activity,[11],134%
same,residual activity,[17],130%
O=C1Cc2c([nH]c3ccc([N+](=O)[O-])cc23)-c2ccccc2N1,residual activity,[8],61%
same,residual activity,[2],76%
same,residual activity,[13],24%
same,residual activity,[15],32%
same,residual activity,[16],20%
same,residual activity,[12],10%
CSc1nc(-c2ccc(F)cc2)c(-c2ccnc(NC(C)c3ccccc3)c2)[nH]1 (stereo not given),residual activity,[1],87%
same,residual activity,[2],75%
same,residual activity,[13],98%
same,residual activity,[14],83%
same,residual activity,[15],102%
same,residual activity,[16],83%
same,residual activity,[4],92%
same,residual activity,[9],96%
same,residual activity,[19],101%
same,residual activity,[18],95%
same,residual activity,[5],137%
same,residual activity,[6],100%
same,residual activity,[7],98%
same,residual activity,[10],93%
O=c1c(-c2ccc(F)cc2)c(-c2ccncc2)[nH]n1-c1ccc(Cl)cc1,residual activity,[5],122%
same,residual activity,[10],36%
same,residual activity,[17],99%
